{
  "source": "the supplement of paper PMC8728848",
  "binders": {"B1": {"name": "EULS2 M3 (Oryza sativa) (protein)", "chain": "MVYCRANPNYAMTARNGAVVLAPANPKDEYQHWIKDMRWSTSIKDEEGYPAFALVNKATGQAIKHSLGQSHPVRLVPYNPEVMDESVLWTESRDVGNGFRCIRMVNNIYLNFDAFHGDKYHGGVRDGTDIVLWKLCEGDSLRWKIQPYYILEQKLISEEDLNSAVDHHHHHH"}},
  "assay_in_all_cases": "glycan array binding signal (z-score within array); higher = stronger binding",
  "conditions_in_all_cases": "glycan notation: IUPAC condensed, linker removed",
  "key": {"[1]": {"target": "Fuc(a1-2)Gal(b1-4)GlcNAc(b1-3)Gal(b1-4)GlcNAc", "in_short": "(§1)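 The Consortium for Functional Glycomics database supplied 3228 glycan arrays, of which those lacking an available protein sequence were dropped. The binding signal, a within-array Z-score, was averaged across arrays of the same protein sequence and across linkers. Negative scores can be read as non-binding.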"}, "[2]": {"target": "Fuc(a1-2)Gal(b1-4)GlcNAc(b1-3)Gal(b1-4)GlcNAc(b1-2)Man(a1-3)[Fuc(a1-2)Gal(b1-4)GlcNAc(b1-3)Gal(b1-4)GlcNAc(b1-2)Man(a1-6)]Man(b1-4)GlcNAc(b1-4)GlcNAc", "in_short": "as §1"}, "[3]": {"target": "Fuc(a1-2)[Gal(a1-3)]Gal(b1-3)GlcNAc", "in_short": "as §1"}, "[4]": {"target": "Fuc(a1-3)[Gal3S(b1-4)]Glc", "in_short": "as §1"}, "[5]": {"target": "Gal(a1-3)Gal(b1-3)GlcNAc", "in_short": "as §1"}, "[6]": {"target": "Gal(a1-3)Gal(b1-4)Glc", "in_short": "as §1"}, "[7]": {"target": "Gal(a1-3)Gal(b1-4)GlcNAc(b1-6)GalNAc", "in_short": "as §1"}, "[8]": {"target": "Gal(b1-3)GlcNAc(a1-3)Gal(b1-4)GlcNAc", "in_short": "as §1"}, "[9]": {"target": "Gal(b1-3)GlcNAc(b1-3)Gal(b1-4)GlcNAc(b1-3)Gal(b1-4)GlcNAc(b1-2)[Gal(b1-3)GlcNAc(b1-3)Gal(b1-4)GlcNAc(b1-3)Gal(b1-4)GlcNAc(b1-6)]Man(a1-6)[Gal(b1-3)GlcNAc(b1-3)Gal(b1-4)GlcNAc(b1-3)Gal(b1-4)GlcNAc(b1-2)Man(a1-3)]Man(b1-4)GlcNAc(b1-4)[Fuc(a1-6)]GlcNAc", "in_short": "as §1"}, "[10]": {"target": "Gal(b1-3)[Fuc(a1-4)]GlcNAc(b1-2)Man", "in_short": "as §1"}, "[11]": {"target": "Gal(b1-3)[Fuc(a1-4)]GlcNAc(b1-3)Gal(b1-3)[Fuc(a1-4)]GlcNAc", "in_short": "as §1"}, "[12]": {"target": "Gal(b1-4)GalNAc(a1-3)[Fuc(a1-2)]Gal(b1-4)GlcNAc", "in_short": "as §1"}, "[13]": {"target": "Gal(b1-4)GalNAc(b1-3)[Fuc(a1-2)]Gal(b1-4)GlcNAc", "in_short": "as §1"}, "[14]": {"target": "Gal(b1-4)GlcNAc(b1-3)Gal(b1-4)GlcNAc(b1-3)Gal(b1-4)GlcNAc(b1-3)Gal(b1-4)GlcNAc(b1-2)[Gal(b1-4)GlcNAc(b1-3)Gal(b1-4)GlcNAc(b1-3)Gal(b1-4)GlcNAc(b1-3)Gal(b1-4)GlcNAc(b1-6)]Man(a1-6)[Gal(b1-4)GlcNAc(b1-3)Gal(b1-4)GlcNAc(b1-3)Gal(b1-4)GlcNAc(b1-3)Gal(b1-4)GlcNAc(b1-2)Man(a1-3)]Man(b1-4)GlcNAc(b1-4)[Fuc(a1-6)]GlcNAc", "in_short": "as §1"}, "[15]": {"target": "Gal(b1-4)GlcNAc(b1-3)Gal(b1-4)GlcNAc(b1-3)[Gal(b1-4)GlcNAc(b1-3)Gal(b1-4)GlcNAc(b1-6)]GalNAc", "in_short": "as §1"}, "[16]": {"target": "Gal3S(b1-4)[Fuc(a1-3)]GlcNAc6S", "in_short": "as §1"}, "[17]": {"target": "GalNAc(b1-3)Gal", "in_short": "as §1"}, "[18]": {"target": "GalNAc(b1-4)Gal(b1-4)Glc", "in_short": "as §1"}, "[19]": {"target": "GalNAc3S(b1-4)[Fuc(a1-3)]GlcNAc", "in_short": "as §1"}, "[20]": {"target": "GalNAc4S6S(b1-4)GlcNAc", "in_short": "as §1"}, "[21]": {"target": "Glc(a1-4)Glc", "in_short": "as §1"}, "[22]": {"target": "Glc(a1-6)Glc(a1-6)Glc(a1-6)Glc", "in_short": "as §1"}, "[23]": {"target": "GlcNAc(a1-3)Gal(b1-4)GlcNAc", "in_short": "as §1"}, "[24]": {"target": "GlcNAc(a1-4)Gal(b1-4)GlcNAc(b1-3)Gal(b1-4)GlcNAc(b1-3)Gal(b1-4)GlcNAc", "in_short": "as §1"}, "[25]": {"target": "GlcNAc(b1-3)Gal(b1-4)GlcNAc(b1-2)Man(a1-3)[GlcNAc(b1-3)Gal(b1-4)GlcNAc(b1-2)Man(a1-6)]Man(b1-4)GlcNAc(b1-4)GlcNAc", "in_short": "as §1"}, "[26]": {"target": "GlcNAc(b1-3)Gal(b1-4)GlcNAc(b1-2)[GlcNAc(b1-3)Gal(b1-4)GlcNAc(b1-6)]Man(a1-6)[GlcNAc(b1-3)Gal(b1-4)GlcNAc(b1-2)Man(a1-3)]Man(b1-4)GlcNAc(b1-4)GlcNAc", "in_short": "as §1"}, "[27]": {"target": "GlcNAc(b1-3)Gal(b1-4)GlcNAc(b1-3)Gal(b1-4)GlcNAc(b1-3)Gal(b1-4)GlcNAc(b1-2)[GlcNAc(b1-3)Gal(b1-4)GlcNAc(b1-3)Gal(b1-4)GlcNAc(b1-3)Gal(b1-4)GlcNAc(b1-6)]Man(a1-6)[GlcNAc(b1-3)Gal(b1-4)GlcNAc(b1-3)Gal(b1-4)GlcNAc(b1-3)Gal(b1-4)GlcNAc(b1-2)Man(a1-3)]Man(b1-4)GlcNAc(b1-4)[Fuc(a1-6)]GlcNAc", "in_short": "as §1"}, "[28]": {"target": "GlcNAc(b1-4)GlcNAc(b1-4)GlcNAc", "in_short": "as §1"}, "[29]": {"target": "GlcNAc(b1-4)GlcNAc(b1-4)GlcNAc(b1-4)GlcNAc(b1-4)GlcNAc(b1-4)GlcNAc", "in_short": "as §1"}, "[30]": {"target": "GlcNAc(b1-6)Gal(b1-4)GlcNAc", "in_short": "as §1"}},
  "note": "This excerpt belongs to a sample that is enriched for the strongest signals.",
  "data": [
    {"binder": "B1", "values": [
      {"measurement": "glycan array binding signal (z-score)", "setting": "[1]", "result": 0.227},
      {"measurement": "glycan array binding signal (z-score)", "setting": "[2]", "result": 0.177},
      {"measurement": "glycan array binding signal (z-score)", "setting": "[3]", "result": 1.44},
      {"measurement": "glycan array binding signal (z-score)", "setting": "[4]", "result": 0.485},
      {"measurement": "glycan array binding signal (z-score)", "setting": "[5]", "result": 8.25},
      {"measurement": "glycan array binding signal (z-score)", "setting": "[6]", "result": 0.227},
      {"measurement": "glycan array binding signal (z-score)", "setting": "[7]", "result": -0.929},
      {"measurement": "glycan array binding signal (z-score)", "setting": "[8]", "result": 2.02},
      {"measurement": "glycan array binding signal (z-score)", "setting": "[9]", "result": 1.66},
      {"measurement": "glycan array binding signal (z-score)", "setting": "[10]", "result": 1.17},
      {"measurement": "glycan array binding signal (z-score)", "setting": "[11]", "result": 2.13},
      {"measurement": "glycan array binding signal (z-score)", "setting": "[12]", "result": -0.34},
      {"measurement": "glycan array binding signal (z-score)", "setting": "[13]", "result": -0.158},
      {"measurement": "glycan array binding signal (z-score)", "setting": "[14]", "result": 0.461},
      {"measurement": "glycan array binding signal (z-score)", "setting": "[15]", "result": 0.234},
      {"measurement": "glycan array binding signal (z-score)", "setting": "[16]", "result": 2.11},
      {"measurement": "glycan array binding signal (z-score)", "setting": "[17]", "result": 2.46},
      {"measurement": "glycan array binding signal (z-score)", "setting": "[18]", "result": 0.053},
      {"measurement": "glycan array binding signal (z-score)", "setting": "[19]", "result": -0.623},
      {"measurement": "glycan array binding signal (z-score)", "setting": "[20]", "result": 0.056},
      {"measurement": "glycan array binding signal (z-score)", "setting": "[21]", "result": 0.668},
      {"measurement": "glycan array binding signal (z-score)", "setting": "[22]", "result": 1.67},
      {"measurement": "glycan array binding signal (z-score)", "setting": "[23]", "result": -0.405},
      {"measurement": "glycan array binding signal (z-score)", "setting": "[24]", "result": -0.139},
      {"measurement": "glycan array binding signal (z-score)", "setting": "[25]", "result": -0.171},
      {"measurement": "glycan array binding signal (z-score)", "setting": "[26]", "result": 0.562},
      {"measurement": "glycan array binding signal (z-score)", "setting": "[27]", "result": 0.306},
      {"measurement": "glycan array binding signal (z-score)", "setting": "[28]", "result": -0.413},
      {"measurement": "glycan array binding signal (z-score)", "setting": "[29]", "result": -0.977},
      {"measurement": "glycan array binding signal (z-score)", "setting": "[30]", "result": 1.64}
    ]}
  ]
}
